Laboratory results reported in PubChem BioAssay (EPA / NIEHS).
Records with an inconclusive call do not appear. Activity calls are given as the source filed them. How the source made its calls, unless noted: active means hit-call score of the fitted dose curve at least 0.9, where 1 is the maximum; inconclusive means response in the unintended direction; inactive means score below 0.9.

Key:
[1] = molecular target: Cellular tumor antigen p53 (Homo sapiens) (UniProt P04637); assay: TOX21_p53_BLA_p4_ratio: Tox21 HCT-116 p53 Agonism Beta-lactamase Assay, Ratio, Phase 4 (AID 2283601)
Sequence of Cellular tumor antigen p53 (Homo sapiens) (P04637 whole entry, looked up): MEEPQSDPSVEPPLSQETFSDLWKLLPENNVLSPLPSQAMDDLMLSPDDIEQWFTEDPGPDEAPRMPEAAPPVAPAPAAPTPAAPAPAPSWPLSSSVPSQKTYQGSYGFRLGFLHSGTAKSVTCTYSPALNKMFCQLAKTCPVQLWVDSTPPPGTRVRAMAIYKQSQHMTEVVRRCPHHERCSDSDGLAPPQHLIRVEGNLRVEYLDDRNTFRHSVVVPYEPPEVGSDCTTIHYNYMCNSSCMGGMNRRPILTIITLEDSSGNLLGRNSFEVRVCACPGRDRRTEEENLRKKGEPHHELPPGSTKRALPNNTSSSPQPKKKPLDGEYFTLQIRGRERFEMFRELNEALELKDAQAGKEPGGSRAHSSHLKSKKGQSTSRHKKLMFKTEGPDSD
How it was run: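 HCT-116 p53 beta-lactamase reporter cells (4000/well) preincubated 5 h, then compound (217-fold dilution of DMSO stock) for 16 h at 37C. CCF4-AM substrate added 2 h at room temperature; 460/530 nm emission ratio fitted upward versus DMSO.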

[2] = CEETOX_H295R_MTT_cell_viability: Viability Assessment in the CeeTox HT-H295R MTT Assay (AID 2283718; active means hit-call score of the fitted dose curve at least 0.9, where 1 is the maximum; inactive means score below 0.9)
How it was run: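 Human H295R adrenal cells, prestimulated 48 h with 10 uM forskolin, were exposed 48 h to chemicals in 0.1% DMSO. Viability was measured in the same wells by MTT (0.5 mg/ml, 4 h, 37 C), absorbance 570/650 nm, as percent of controls.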

[3] = system: Thyroperoxidase (TPO), gene 54314; assay: CCTE_Simmons_AUR_rTPO: CCTE's Amplex UltraRed Assay for Thyroperoxidase (TPO) Inhibition, Simmons Lab (AID 2283662);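 on AC50: potency for loss of signal meaning inhibition of peroxidase activity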
How it was run: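 Rat thyroid microsomes (5 ug protein) with 25 uM Amplex UltraRed and 300 uM H2O2 in 200 mM phosphate buffer, 30 min at 37C in dark; fluorescence 544/590 nm. Eight concentrations, 5 nM–87.5 uM final, 0.5% DMSO, triplicate biological replicates.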

[4] = CCTE_Simmons_CellTiterGLO_HEK293T: Viability Assessment in CCTE's Assays for Thyroperoxidase (TPO) Inhibition, Simmons Lab (AID 2283665);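 on AC50: cells exposed to compound for 24 h before readout; actives reduce ATP signal below DMSO vehicle meaning cytotoxicity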
How it was run: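 HEK293T cells in DMEM with 1% FBS were dosed with 8 concentrations (5 nM–87.5 uM final, 0.5% DMSO) for 24 hr at 37C; ATP content was read by CellTiter-Glo luminescence, loss-of-signal versus DMSO, three biological replicates.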

[5] = molecular target: Luciferin 4-monooxygenase (Photinus pyralis) (UniProt P08659); assay: CCTE_Simmons_QuantiLum_inhib_2: CCTE's Firefly Luciferase Inhibition Assay, Simmons Lab (AID 2283767);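 on AC50: potency for inhibitors that lower luciferase luminescence relative to DMSO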
Sequence of Luciferin 4-monooxygenase (Photinus pyralis) (P08659 whole entry, looked up): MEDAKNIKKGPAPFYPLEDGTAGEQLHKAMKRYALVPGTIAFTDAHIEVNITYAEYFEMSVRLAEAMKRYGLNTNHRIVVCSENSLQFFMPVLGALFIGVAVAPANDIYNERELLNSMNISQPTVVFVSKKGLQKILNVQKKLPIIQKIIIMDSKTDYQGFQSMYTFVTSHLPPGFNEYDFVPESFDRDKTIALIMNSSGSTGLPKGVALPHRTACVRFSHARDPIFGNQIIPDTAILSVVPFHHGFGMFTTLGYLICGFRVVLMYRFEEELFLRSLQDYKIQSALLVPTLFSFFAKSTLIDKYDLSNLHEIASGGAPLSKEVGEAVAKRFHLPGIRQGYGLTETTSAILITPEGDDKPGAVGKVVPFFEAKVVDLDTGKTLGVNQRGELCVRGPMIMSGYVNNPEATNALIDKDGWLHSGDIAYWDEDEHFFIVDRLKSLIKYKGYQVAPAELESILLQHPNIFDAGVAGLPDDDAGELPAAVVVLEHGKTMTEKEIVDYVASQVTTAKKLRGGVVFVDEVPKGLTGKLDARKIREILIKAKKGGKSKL
How it was run: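 Recombinant firefly luciferase (5 ng/well, 200 mM potassium phosphate with 1 mg/ml BSA) was exposed to 8 concentrations from 5 nM to 87.5 uM (final, 0.5% DMSO) for 30 min at 37C in the dark. Loss of luminescence versus DMSO was read after injecting D-luciferin/ATP-analogue reagent.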

[6] = ACEA_AR_agonist_AUC_viability: ACEA Biosciences xCELLigence Real-Time Cell Analysis on Androgen Receptor Agonism for Viability (AID 2283775);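 on AC50: viability read 80 hours after compound addition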
How it was run: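 Read-out is area under the impedance curve at 80 h post-dose in 22Rv1 cells, with DMSO as baseline and signal loss taken as reduced viability. Compounds ran in duplicate from 100 uM final.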

[7] = ACEA_AR_antagonist_AUC_viability: ACEA Biosciences xCELLigence Real-Time Cell Analysis on Androgen Receptor Antagonism for Viability (AID 2283776);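 further: area under impedance growth curve at 80 h after dosing as viability; hits lower the growth signal relative to DMSO meaning cytotoxicity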
How it was run: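 22Rv1 human prostate cancer cells were seeded on electrode plates, monitored overnight, then exposed to eight 1:4 dilutions from 100 uM final. Impedance-based growth kinetics at 80 h gave an AUC viability endpoint normalized to DMSO.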

[8] = TOX21_p53_BLA_p5_viability: Viability Assessment in the Tox21 HCT-116 p53 Agonism Beta-lactamase Assay, Phase 5 (AID 2283600)
How it was run: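 HCT-116 p53 beta-lactamase reporter cells, 4000/well, were exposed to compound (pin transfer, 217-fold dilution) for 16 hours at 37C. Cellular ATP was read by CellTiter-Glo luminescence after 30 min at room temperature.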

Structure (SMILES): O=C1c2c(O)ccc(Nc3ccc(CCO)cc3)c2C(=O)c2c([N+](=O)[O-])ccc(O)c21
- outcome [1]: inactive

Structure (SMILES): CCN(CC)c1ccc(C=O)cc1
- outcome [2]: inactive

Structure (SMILES): CCCCCCCCCc1ccc(OCCO)cc1
- AC50 [3]: 38.5 µM (active)
- AC50 [4]: 79.6 µM (active)
- outcome [2]: inactive
- outcome [5]: inactive
- AC50 [6]: 9.26 µM (active)
- AC50 [7]: 14.2 µM (active)

Structure (SMILES): Cc1ccc(O)cn1
- outcome [3]: inactive
- outcome [4]: inactive
- outcome [5]: inactive

Structure (SMILES): CC(C)(C)c1cc(CCC(=O)OCC(COC(=O)CCc2cc(C(C)(C)C)c(O)c(C(C)(C)C)c2)(COC(=O)CCc2cc(C(C)(C)C)c(O)c(C(C)(C)C)c2)COC(=O)CCc2cc(C(C)(C)C)c(O)c(C(C)(C)C)c2)cc(C(C)(C)C)c1O
- outcome [7]: inactive

Structure (SMILES): CCn1c2ccccc2c2ccccc21
- outcome [2]: inactive

Structure (SMILES): CCOC(OCC)OCC
- outcome [8]: inactive
- outcome [6]: inactive
- outcome [7]: inactive

Structure (SMILES): O=c1cccc[nH]1
- outcome [3]: inactive
- outcome [4]: inactive
- outcome [5]: inactive

Structure (SMILES): O=c1[nH]cccc1O
- AC50 [3]: 0.115 µM (active)
- outcome [4]: inactive
- outcome [2]: inactive
- outcome [5]: inactive

Structure (SMILES): CSc1ccc(O)cc1C
- outcome [2]: inactive

Structure (SMILES): CC(C)(C)c1cc(CCC(=O)NCCCCCCNC(=O)CCc2cc(C(C)(C)C)c(O)c(C(C)(C)C)c2)cc(C(C)(C)C)c1O
- outcome [2]: inactive

Structure (SMILES): CCOC(=O)C1CC(=O)C(=C(O)C2CC2)C(=O)C1 (stereo unspecified)
- outcome [8]: inactive
- outcome [1]: inactive
- outcome [6]: inactive
- outcome [7]: inactive

Structure (SMILES): CCCCOC(=O)C(C)O (stereo unspecified)
- outcome [6]: inactive
- outcome [7]: inactive

Structure (SMILES): Cc1ccc2c(c1)OCC(=O)CO2
- outcome [1]: inactive

Structure (SMILES): N#Cc1ccccc1O
- outcome [2]: inactive
- outcome [6]: inactive
- outcome [7]: inactive

Structure (SMILES): Nc1cccnc1N
- outcome [2]: inactive

Structure (SMILES): CN1CN(C)CN(C)C1
- outcome [2]: inactive

Structure (SMILES): CCCCCCCCCCCCCC[P+](CCCC)(CCCC)CCCC
- AC50 [3]: 47.9 µM (active)
- AC50 [4]: 4.44 µM (active)
- AC50 [5]: 83 µM (active)
- AC50 [6]: 0.0138 µM (active)
- AC50 [7]: 0.0138 µM (active)

Structure (SMILES): Oc1ccc2c(c1)CCC2
- outcome [2]: inactive

Structure (SMILES): CCCCCCCCCCCCC[N+](C)(C)Cc1ccccc1
- AC50 [3]: 25.5 µM (active)
- AC50 [4]: 9.42 µM (active)
- outcome [2]: inactive
- outcome [5]: inactive
- AC50 [6]: 2.99 µM (active)
- AC50 [7]: 3.31 µM (active)

Structure (SMILES): CC(C)CC=C(C=O)c1ccccc1
- outcome [1]: inactive

Structure (SMILES): CCCCCCCC/C=C\CCCCCCCC(=O)OCC(O)CO (stereo unspecified)
- outcome [7]: inactive
